Data on 24 compounds can be found in PubChem BioAssay AID1347081 (National Center for Advancing Translational Sciences (NCATS), 2019).

Each structure is given as a SMILES string. Inconclusive results are not listed. Values without a mark were called inactive. Activity calls are given as the source filed them. The call rests on the fitted dose curve.

The assay is described as follows: qHTS for Inhibitors of the Functional Ribonucleoprotein Complex (vRNP) of Lassa (LASV) Arenavirus: Viability assay - alamar blue signal for LASV Confirmatory Screen. Conditions: LASV vRNP counter-screen cells; series mostly up to 53.9 µM; activity change, negative = decreased viability: at the top concentration. (In general: qHTS replaces the single test concentration by a dilution series.)
For `Nc1ccc([N+](=O)[O-])cc1O`, the Potency was 39.5 µM (active). Take `CC(O)(P(=O)(O)O)P(=O)(O)O`: the “activity change, negative = decreased viability” value was 10.9%. With `CC12C(=O)OC(=O)C1(C)C1CCC2O1` (centres undefined), the Potency is 3.85 µM (active). The same measure, in the same setting: to `C=C(C)[C@H]1Cc2c(ccc3c2O[C@@H]2COc4cc(OC)c(OC)cc4[C@@H]2C3=O)O1` belongs 0.193 µM (active); to `CCn1c(-c2nonc2N)nc2cnc(Oc3cccc(NC(=O)c4ccc(OCCN5CCOCC5)cc4)c3)cc21`, 8.63 µM (active). For the compound `CCOC(=O)OCC/C(SC(=O)OCC)=C(\C)N(C=O)Cc1cnc(C)nc1N`, the “activity change, negative = decreased viability” value was -11.9%.

Consider `CC(O)C(O)[C@H]1CNc2nc(N)[nH]c(=O)c2N1` (some centres undefined), for which the “activity change, negative = decreased viability” value was 25.3%. Take `Cc1cccc(-c2[nH]c(C(C)(C)C)nc2-c2ccc3c(c2)OCO3)n1`: the Potency was 4.85 µM (active).

Regarding `O=C(Nc1ccccc1)Nc1ccc(-c2ccc(C(=O)[C@H]3CCC[C@H]3C(=O)O)cc2)cc1`, the “activity change, negative = decreased viability” value was -29.7%. On to `COc1ccc(Cc2nccc3cc(OC)c(OC)cc23)cc1OC`, for which the Potency was 13.7 µM (active).

As to `CCCCCC[C@H]1C(=O)O[C@H](C)[C@H](NC(=O)c2cccc(NC=O)c2O)C(=O)O[C@@H](C)[C@@H]1OC(=O)CC(C)C`, the Potency is 0.0544 µM (active). The same measure, in the same setting: as for `O=C(Nc1ccc([N+](=O)[O-])cc1Cl)c1cc(Cl)ccc1O`, the figure is 2.17 µM (active); as for `C=C(C)C1Cc2c(ccc3c2OC2COc4cc(OC)c(OC)cc4C2C3=O)O1` (centres undefined), 0.0968 µM (active). With `CC(=O)OCC(=O)[C@@]12N=C(C)O[C@H]1C[C@H]1[C@@H]3CCC4=CC(=O)C=C[C@]4(C)[C@@H]3[C@@H](O)C[C@@]12C`, the “activity change, negative = decreased viability” value was -42.9%. Take `CC1=C(C)C(=O)C(CCCCC#CCCCC#CCO)=C(C)C1=O`: the Potency is 24.3 µM (active).

Take `Cc1ccc2c(c1)C1CN(C)CCC1N2` (centres undefined): the “activity change, negative = decreased viability” value was -11.9% [at 19.4 µM]. As for `CCCCCN=C(N)N/N=C/c1c[nH]c2ccc(OC)cc12`, the Potency is 8.63 µM (active). Still for that read-out and setting: as for `Cc1cc2c(C(C)C)c(O)c(O)c(C=O)c2c(O)c1-c1c(C)cc2c(C(C)C)c(O)c(O)c(C=O)c2c1O`, the figure is 21.7 µM (active); as for `CO/C=C(/C(=O)OC)c1ccccc1Oc1cc(Oc2ccccc2C#N)ncn1`, 31.4 µM (active). In the case of `CCCCC[C@H](O)/C=C/C=C/C/C=C\CCCC(=O)O`, the activity change, negative = decreased viability was 20.4% [at 0.666 µM]. As to `Fc1ccc(CNc2ncnc3ccc(F)cc23)cc1`, the Potency is 15.3 µM (active).

Regarding `Clc1nccc2c1ccc1ccccc12`, the “activity change, negative = decreased viability” value is -23.3%. The same measure, in the same setting: as for `CCC(c1ccc(O)cc1)C(CC)c1ccc(O)cc1` (centres undefined), the figure is -23.8%. Turning to `CC1OC(=O)[C@@H](C(C)C)NC(=O)C(C(C)C)OC(=O)[C@H](C(C)C)NC(=O)C(C)OC(=O)[C@@H](C(C)C)NC(=O)C(C(C)C)OC(=O)[C@H](C(C)C)NC(=O)C(C)OC(=O)[C@@H](C(C)C)NC(=O)C(C(C)C)OC(=O)[C@H](C(C)C)NC1=O` (some centres undefined), the Potency was 1.22 µM (active).
